# Test results taken from the supplement of paper PMC10681739.
# Legend:
# [1] = molecular target: T1, ETS1 (UniProt P14921); assay: ETS1 binding intensity (PBM fluorescence), ETS1 alone (arbitrary fluorescence units); higher = stronger binding; conditions: ETS1 concentration 1 nM; RUNX1 concentration 0 nM
# T1 sequence: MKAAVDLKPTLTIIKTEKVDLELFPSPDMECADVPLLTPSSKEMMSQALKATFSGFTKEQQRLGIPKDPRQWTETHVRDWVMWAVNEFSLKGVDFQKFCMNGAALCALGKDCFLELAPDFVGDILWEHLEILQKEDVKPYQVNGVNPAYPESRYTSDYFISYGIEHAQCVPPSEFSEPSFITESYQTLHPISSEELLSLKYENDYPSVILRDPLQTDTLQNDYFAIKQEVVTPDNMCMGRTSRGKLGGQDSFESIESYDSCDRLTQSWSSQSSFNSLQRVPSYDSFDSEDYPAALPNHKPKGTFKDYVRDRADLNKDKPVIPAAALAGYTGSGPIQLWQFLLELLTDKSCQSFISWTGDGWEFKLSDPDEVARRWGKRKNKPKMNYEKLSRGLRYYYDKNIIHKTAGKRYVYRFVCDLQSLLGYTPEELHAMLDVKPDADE
# [2] = molecular target: RUNX1 (UniProt Q01196); assay: RUNX1 binding intensity (PBM fluorescence), RUNX1 alone (arbitrary fluorescence units); higher = stronger binding; conditions: RUNX1 concentration 2 nM; ETS1 concentration 0 nM
# RUNX1, sequence (Q01196 whole entry): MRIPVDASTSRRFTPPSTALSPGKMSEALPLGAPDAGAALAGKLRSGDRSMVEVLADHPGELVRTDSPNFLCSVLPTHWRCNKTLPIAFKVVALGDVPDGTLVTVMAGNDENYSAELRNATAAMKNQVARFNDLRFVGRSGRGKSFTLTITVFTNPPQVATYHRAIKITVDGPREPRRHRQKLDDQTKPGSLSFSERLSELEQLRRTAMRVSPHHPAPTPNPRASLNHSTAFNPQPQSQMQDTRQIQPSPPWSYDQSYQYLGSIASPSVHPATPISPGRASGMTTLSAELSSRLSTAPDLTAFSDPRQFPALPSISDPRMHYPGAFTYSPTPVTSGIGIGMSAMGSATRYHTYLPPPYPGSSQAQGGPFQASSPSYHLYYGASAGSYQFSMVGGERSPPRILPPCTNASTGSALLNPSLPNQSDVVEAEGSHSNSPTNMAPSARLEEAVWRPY
# Procedure: (§1)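 Cooperative gcPBM on 36-bp genomic probes with neighbouring ETS1 and RUNX1 sites. Recombinant human RUNX1 (2 nM) was incubated alone or with ETS1 (25 nM) and detected with anti-RUNX1 antibody plus Alexa488 secondary. Values are medians over 4 replicate spots; the RUNX1+ETS1 data were normalised to the RUNX1-only data. The probes sit in constant array flanks that are not printed.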
# [3] = molecular target: T1, ETS1; assay: ETS1 binding intensity (PBM fluorescence) in presence of RUNX1, normalised to ETS1-only experiment (arbitrary fluorescence units); higher = stronger binding; conditions: ETS1 concentration 1 nM; RUNX1 concentration 25 nM
# [4] = molecular target: RUNX1 (UniProt Q01196); assay: RUNX1 binding intensity (PBM fluorescence) in presence of ETS1, normalised to RUNX1-only experiment (arbitrary fluorescence units); higher = stronger binding; conditions: RUNX1 concentration 2 nM; ETS1 concentration 25 nM
# Procedure: as §1
# 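Wherever RUNX1 binding intensity (PBM fluorescence) in presence of ETS1, normalised to RUNX1-only experiment is given: Full-length recombinant human ETS1 or RUNX1 bound to double-stranded 36-bp genomic probes on microarrays, detected by protein-specific primary antibody and Alexa488 secondary, spot fluorescence as median of four replicate spots.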
# 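Wherever RUNX1 binding intensity (PBM fluorescence), RUNX1 alone is given: Full-length recombinant human RUNX1 bound to double-stranded 36-bp genomic probes on a high-density microarray, scored as Alexa488 fluorescence per spot via anti-RUNX1 antibody, median of four replicate spots.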
sequence,measurement,setting,value
CTAACAGCAGGAAGTGCTTGGTGGTTTAGCACCTCA,ETS1 binding intensity,[1],2990
same,RUNX1 binding intensity,[2],664
same,ETS1 binding intensity,[3],7150
same,RUNX1 binding intensity,[4],1180
TCTCTTCCGTTCTCTGGTAGCTTTGTGGTAGCTTTG,ETS1 binding intensity,[1],369
same,RUNX1 binding intensity,[2],1350
same,ETS1 binding intensity,[3],534
same,RUNX1 binding intensity,[4],2710
CTGGTTTCCAACATCCTGTGGGCGGCCTGGTTTCAG,ETS1 binding intensity,[1],1260
same,RUNX1 binding intensity,[2],785
same,ETS1 binding intensity,[3],1270
same,RUNX1 binding intensity,[4],2210
GTCTTCCTTCCTGAGAATCTTAACCACCAGCTTGCC,ETS1 binding intensity,[1],434
same,RUNX1 binding intensity,[2],1350
same,ETS1 binding intensity,[3],483
same,RUNX1 binding intensity,[4],2050
CTGGAGAGGATGTGGCCCCAGTGTGGTTCTGTAACT,ETS1 binding intensity,[1],610
same,RUNX1 binding intensity,[2],837
same,ETS1 binding intensity,[3],776
same,RUNX1 binding intensity,[4],1170
CCCTGACTTTTACGGAAATAGCGGTCCAAAAGCGCC,ETS1 binding intensity,[1],986
same,RUNX1 binding intensity,[2],880
same,ETS1 binding intensity,[3],1080
same,RUNX1 binding intensity,[4],1160
CTGAAACAGGAAACAGACAAAGCCACAAGGTTCGCA,ETS1 binding intensity,[1],1840
same,RUNX1 binding intensity,[2],746
same,ETS1 binding intensity,[3],5750
same,RUNX1 binding intensity,[4],1780
TGGCTGCCACTGAGAGGATGTGGTGACAGAGGTGGG,ETS1 binding intensity,[1],1700
same,RUNX1 binding intensity,[2],693
same,ETS1 binding intensity,[3],4350
same,RUNX1 binding intensity,[4],886
GTGGGGAGAGGCAGGAAACCGCTGCCGCCGACGGGG,ETS1 binding intensity,[1],3550
same,RUNX1 binding intensity,[2],807
same,ETS1 binding intensity,[3],4730
same,RUNX1 binding intensity,[4],1030
GCACTCATTTCCTGTCCCCTGTGGTTTAAAGGTTTT,ETS1 binding intensity,[1],1990
same,RUNX1 binding intensity,[2],1260
same,ETS1 binding intensity,[3],4620
same,RUNX1 binding intensity,[4],4770
GATCCCCCTCCTCCATCCTGTGGCTTCGGGTTGCCG,ETS1 binding intensity,[1],482
same,RUNX1 binding intensity,[2],819
same,ETS1 binding intensity,[3],420
same,RUNX1 binding intensity,[4],1150
GGGGCTCCGCAGGAAGTAGGGCTCCCACAACTTTGC,ETS1 binding intensity,[1],2970
same,RUNX1 binding intensity,[2],664
same,ETS1 binding intensity,[3],2310
same,RUNX1 binding intensity,[4],1040
GCCAGGGCAGGAAGTTGCTAACCGCCCCAGAGCAGG,ETS1 binding intensity,[1],2840
same,RUNX1 binding intensity,[2],804
same,ETS1 binding intensity,[3],4850
same,RUNX1 binding intensity,[4],1460
CGGCCTCTTCCGGTCACCTGGCCCGTCGCGGTCCCG,ETS1 binding intensity,[1],1800
same,RUNX1 binding intensity,[2],1040
same,ETS1 binding intensity,[3],1520
same,RUNX1 binding intensity,[4],2290
GACCGAGAGGAAGCAGCAAGGATCCTGCGGTTCCAG,ETS1 binding intensity,[1],505
same,RUNX1 binding intensity,[2],821
same,ETS1 binding intensity,[3],1990
same,RUNX1 binding intensity,[4],875
AGGGACTTCCGGTGACCAGAGCACTAGCGCCGCAAA,ETS1 binding intensity,[1],2160
same,RUNX1 binding intensity,[2],768
same,ETS1 binding intensity,[3],1990
same,RUNX1 binding intensity,[4],2070
GAAATTTCCGCTTTCTTTCTGCAGCAGGAACCGCGG,ETS1 binding intensity,[1],2670
same,RUNX1 binding intensity,[2],849
same,ETS1 binding intensity,[3],2590
same,RUNX1 binding intensity,[4],2550
GGCCAACGAGAGCGCTTCCGGCCGCAGCCACGGCGG,ETS1 binding intensity,[1],1950
same,RUNX1 binding intensity,[2],735
same,ETS1 binding intensity,[3],3000
same,RUNX1 binding intensity,[4],1420
GTTGAAATTGAGCTTCCGTTGGTGGTTAACCCTCTG,ETS1 binding intensity,[1],648
same,RUNX1 binding intensity,[2],894
same,ETS1 binding intensity,[3],921
same,RUNX1 binding intensity,[4],1310
GCAGGCGGAGCTTGAGGAAACCGCAGATAAGTTTTT,ETS1 binding intensity,[1],463
same,RUNX1 binding intensity,[2],9080
same,ETS1 binding intensity,[3],2510
same,RUNX1 binding intensity,[4],10200
CAGCTGCTGACAGGAAAACCACAGTGGAAGGGGAAG,ETS1 binding intensity,[1],848
same,RUNX1 binding intensity,[2],898
same,ETS1 binding intensity,[3],1550
same,RUNX1 binding intensity,[4],1050
GAAGGTTGTAGAGGAAGTGGTTTGTTCTTCCTCCTG,ETS1 binding intensity,[1],2670
same,RUNX1 binding intensity,[2],837
same,ETS1 binding intensity,[3],4070
same,RUNX1 binding intensity,[4],1640
CGAAGCCGGAAATGCTGAGTGTGCGGGGCCGAACGT,ETS1 binding intensity,[1],4230
same,RUNX1 binding intensity,[2],694
same,ETS1 binding intensity,[3],4980
same,RUNX1 binding intensity,[4],1220
AGCACCCGGAAGTCGGAGCTGCGCACGCACCGCGGG,ETS1 binding intensity,[1],2180
same,RUNX1 binding intensity,[2],751
same,ETS1 binding intensity,[3],1910
same,RUNX1 binding intensity,[4],1210
CTGCTGCCGCGAACAGGAAACCACTACAATCAGGAG,ETS1 binding intensity,[1],2840
same,RUNX1 binding intensity,[2],816
same,ETS1 binding intensity,[3],4530
same,RUNX1 binding intensity,[4],1100
GAGAACTTCCGGTGCGCTCCCCGGGACTGCGGTCCC,ETS1 binding intensity,[1],3420
same,RUNX1 binding intensity,[2],729
same,ETS1 binding intensity,[3],4920
same,RUNX1 binding intensity,[4],2780
AAATACCAGCCCACTTCCTGTGGCTTTGATCTGCAG,ETS1 binding intensity,[1],2090
same,RUNX1 binding intensity,[2],855
same,ETS1 binding intensity,[3],3340
same,RUNX1 binding intensity,[4],5090
GCCAGGAGGACTTCCGGGTGGGTGTGGTATCTGCGA,ETS1 binding intensity,[1],1320
same,RUNX1 binding intensity,[2],780
same,ETS1 binding intensity,[3],2540
same,RUNX1 binding intensity,[4],2300
GTCCTCTTCCTGTCCCCCAGGTGGGCATGTGGTTTG,ETS1 binding intensity,[1],519
same,RUNX1 binding intensity,[2],988
same,ETS1 binding intensity,[3],751
same,RUNX1 binding intensity,[4],1790
TGCCGGGCCCCGGATGTCACCGCAGCCGCCATCTTA,ETS1 binding intensity,[1],2460
same,RUNX1 binding intensity,[2],968
same,ETS1 binding intensity,[3],6730
same,RUNX1 binding intensity,[4],1990
ACAAAACAAACACATCCCCCAAACCGCCAAACTACA,ETS1 binding intensity,[1],606
same,RUNX1 binding intensity,[2],1310
same,ETS1 binding intensity,[3],627
same,RUNX1 binding intensity,[4],1300
GTGGATTTCACATCCTGTCCTAGCGGTATGTTTGTC,ETS1 binding intensity,[1],1470
same,RUNX1 binding intensity,[2],783
same,ETS1 binding intensity,[3],1610
same,RUNX1 binding intensity,[4],1750
GAAGCTACTCTGGTTTCCTGTGGTTTTCTGAGCACT,ETS1 binding intensity,[1],597
same,RUNX1 binding intensity,[2],1260
same,ETS1 binding intensity,[3],1320
same,RUNX1 binding intensity,[4],2900
AACTTCCGAGGGAACTAACTGGTTTTAACCACATTG,ETS1 binding intensity,[1],367
same,RUNX1 binding intensity,[2],886
same,ETS1 binding intensity,[3],923
same,RUNX1 binding intensity,[4],1190
CCTGCCTGAGGCAGGAAGCCGCAGCTGAGGGACGGC,ETS1 binding intensity,[1],2980
same,RUNX1 binding intensity,[2],761
same,ETS1 binding intensity,[3],5390
same,RUNX1 binding intensity,[4],1280
CTGGGGATGTGTGACACTCAGAGAAACCACAAGGTG,ETS1 binding intensity,[1],495
same,RUNX1 binding intensity,[2],1010
same,ETS1 binding intensity,[3],1390
same,RUNX1 binding intensity,[4],1140
CCCGCCGGAAGGACGCGTCTGCGTCTCTGCGGCGAG,ETS1 binding intensity,[1],680
same,RUNX1 binding intensity,[2],688
same,ETS1 binding intensity,[3],1010
same,RUNX1 binding intensity,[4],955
CATGGTTGTTATTTCCTCACCACAATATGTGACATT,ETS1 binding intensity,[1],386
same,RUNX1 binding intensity,[2],1200
same,ETS1 binding intensity,[3],463
same,RUNX1 binding intensity,[4],1300
CCGATTTCCCCGGACGTGGTGAGACCGCGCTTCGTC,ETS1 binding intensity,[1],591
same,RUNX1 binding intensity,[2],835
same,ETS1 binding intensity,[3],855
same,RUNX1 binding intensity,[4],1280
TGCTTTTCAGGTGCAGGAAGTGGTTTGCCTTTGCCC,ETS1 binding intensity,[1],7810
same,RUNX1 binding intensity,[2],788
same,ETS1 binding intensity,[3],11000
same,RUNX1 binding intensity,[4],1200
